Consider 5 molecules from PubChem BioAssay.

Calls of active or inactive are those of the source.

For test [1], the system named is Plasmodium falciparum Sir2 (PF13_0152, Sir2A). The test can be described thus: Plasmodium falciparum Sir2A binding compounds – biochemical, small-molecule microarray, 635 nm fluorescence, primary screen (AID 1098).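 Further: score merges spot fluorescence intensity with its signal-to-noise ratio.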 The note with it: fluorescence 635 nm, higher = more signal.
Test [2] can be described thus: probe aDKK1 binding to arrayed compounds – biochemical, biotinylated probe, 635/667 nm fluorescence, primary screen (AID 1099).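 Further: score merges 667nm spot fluorescence with signal to noise across triplicate slides.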 To be noted: small-molecule microarray, higher = more signal.
Test [3] is described as follows: probe aCHRDL2 binding to arrayed compounds – biochemical, biotinylated probe, 635/667 nm fluorescence, primary screen (AID 1100). The note with it: small-molecule microarray, higher = more signal.
Test [4] in a line: change in splice reporter luminescence, either direction, cell-based, HEK293, spliceosome inhibition project, primary screen (AID 1101).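 Further: HEK293 cells carrying a splicing-competent luciferase reporter gene; test concentration not given here.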 To be noted: HEK293 splicing luciferase reporter, 24 h, higher = more signal, called active from +8 up or from −8 down. (In general: A reporter such as luciferase makes a cellular process visible.)
Test [5] concerns the target Fibroblast growth factor 10 (Homo sapiens) (UniProt O15520). The test can be described thus: compounds binding fibroblast growth factor 10 – biochemical, small-molecule microarray, 635 nm fluorescence, primary screen (AID 1102). To be noted: FGF10 binding, fluorescence 635 nm, higher = more signal.
Test [6] has as its system glycogen synthase kinase-3 (GSK3A per assay name; protocol says GSK3B). The test can be described thus: compounds binding glycogen synthase kinase-3 – biochemical, small-molecule microarray, 635 nm fluorescence, GSK3A, primary screen (AID 1103). Further: the record names both GSK3A and GSK3B. The note with it: fluorescence 635 nm, higher = more signal.
The target in test [7] is Epidermal growth factor receptor (Homo sapiens) (UniProt P00533). The test can be described thus: compounds binding epidermal growth factor receptor – biochemical, small-molecule microarray, 635 nm fluorescence, primary screen (AID 1104).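 Further: score merges 667 nm emission intensity with spot signal to noise over triplicate slides.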 The note with it: EGFR binding, higher = more signal.
Epidermal growth factor receptor (Homo sapiens), sequence (P00533 whole entry, looked up): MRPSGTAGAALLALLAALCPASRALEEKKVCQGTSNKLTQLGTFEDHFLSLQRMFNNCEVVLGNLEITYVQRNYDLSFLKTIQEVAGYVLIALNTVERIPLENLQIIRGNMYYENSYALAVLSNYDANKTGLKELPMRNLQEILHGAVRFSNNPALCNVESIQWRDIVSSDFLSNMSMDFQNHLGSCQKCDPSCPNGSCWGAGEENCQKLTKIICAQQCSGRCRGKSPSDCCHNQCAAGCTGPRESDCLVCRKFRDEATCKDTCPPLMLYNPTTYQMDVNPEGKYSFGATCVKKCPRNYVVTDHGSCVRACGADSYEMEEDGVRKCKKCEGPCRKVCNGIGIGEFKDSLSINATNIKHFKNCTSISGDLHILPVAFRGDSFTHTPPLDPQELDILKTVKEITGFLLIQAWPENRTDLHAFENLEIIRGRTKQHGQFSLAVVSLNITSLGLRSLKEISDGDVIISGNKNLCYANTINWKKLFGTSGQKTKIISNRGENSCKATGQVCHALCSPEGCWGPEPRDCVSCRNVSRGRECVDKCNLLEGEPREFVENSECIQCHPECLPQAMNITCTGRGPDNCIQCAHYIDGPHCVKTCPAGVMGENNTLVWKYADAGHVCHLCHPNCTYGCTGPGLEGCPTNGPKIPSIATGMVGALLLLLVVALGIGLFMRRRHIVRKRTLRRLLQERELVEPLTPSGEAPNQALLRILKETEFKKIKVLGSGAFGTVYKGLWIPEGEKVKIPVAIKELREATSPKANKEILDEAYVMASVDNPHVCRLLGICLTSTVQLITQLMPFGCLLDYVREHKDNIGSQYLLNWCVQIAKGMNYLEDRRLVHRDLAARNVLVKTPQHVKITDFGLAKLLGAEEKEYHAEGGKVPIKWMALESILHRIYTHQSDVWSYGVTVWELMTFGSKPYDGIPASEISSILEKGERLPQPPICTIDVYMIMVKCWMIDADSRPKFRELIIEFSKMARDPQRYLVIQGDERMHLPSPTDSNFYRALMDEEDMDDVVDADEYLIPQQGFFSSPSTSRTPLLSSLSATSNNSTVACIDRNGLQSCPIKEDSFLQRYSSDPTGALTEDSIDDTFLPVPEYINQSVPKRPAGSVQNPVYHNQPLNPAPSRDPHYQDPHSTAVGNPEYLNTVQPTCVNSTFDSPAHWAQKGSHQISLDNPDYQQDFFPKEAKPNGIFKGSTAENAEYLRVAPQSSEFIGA
Test [8] addresses Follistatin-related protein 3 (Homo sapiens) (UniProt O95633). The test can be described thus: compounds binding follistatin-related protein 3 – biochemical, small-molecule microarray, 635 nm fluorescence, primary screen (AID 1105).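 Further: score merges emission near 667 nm and signal to noise per printed spot across three slides.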 To be noted: FSTL3 binding, higher = more signal.
For test [9], the target named is Dickkopf-related protein 1 (Homo sapiens) (UniProt O94907). Nature of the test: small molecules binding DKK1 protein – biochemical, small-molecule microarray, 635 nm fluorescence scan, primary screen (AID 1106).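 Further: score merges emission near 667 nm with signal to noise over three replicate slides.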 The note with it: higher = more signal.
Dickkopf-related protein 1 (Homo sapiens), sequence (O94907 whole entry, looked up): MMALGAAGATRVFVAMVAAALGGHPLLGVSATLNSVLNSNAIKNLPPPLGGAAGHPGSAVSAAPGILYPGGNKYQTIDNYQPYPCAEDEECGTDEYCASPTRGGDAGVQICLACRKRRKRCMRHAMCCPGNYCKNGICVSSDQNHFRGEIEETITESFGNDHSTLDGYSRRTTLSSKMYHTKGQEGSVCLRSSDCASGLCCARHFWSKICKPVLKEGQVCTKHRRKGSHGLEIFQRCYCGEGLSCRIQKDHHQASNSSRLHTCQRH
In test [10] the test system is Inhibin beta A chain (activin A). The test can be described thus: small molecules binding activin A – biochemical, small-molecule microarray, 635 nm fluorescence scan, primary screen (AID 1107).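 Further: mouse activin A protein probed at 4.33 µg/mL on printed slides; score merges bound-protein fluorescence near 667 nm with spot signal-to-noise.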 To be noted: INHBA, higher = more signal.
Test [11] concerns Human papillomavirus type 1a protein E7 (residues 44-93). The test can be described thus: small molecules binding HPV E7 44-93 – biochemical, small-molecule microarray, residues 44-93, 635 nm fluorescence, primary screen (AID 1108).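 Further: E7 fragment applied at 1 µg/mL in TBST for 1 h at 4 C; score combines spot fluorescence with its signal to noise ratio.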 The note with it: fluorescence 635 nm, higher = more signal.
Test [12] can be described thus: hepatitis C replication reporter changes, two-sided – Huh7 cells, luciferase reporter, HCV replication inhibitor project, primary screen (AID 1109).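 Further: huh7 hepatoma cells harbouring a luciferase neomycin HCV replicon reporter; luciferase luminescence as measure of HCV replicon replication; test concentration not given here.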 To be noted: Huh7 HCV replicon luciferase reporter, 48 h; higher = more signal.
For test [13], the target named is Left-right determination factor 2 (Homo sapiens) (UniProt O00292). The test can be described thus: small molecules binding LEFTY2 protein – biochemical, small-molecule microarray, 635 nm fluorescence scan, primary screen (AID 1110). To be noted: higher = more signal.
Left-right determination factor 2 (Homo sapiens), sequence (O00292 whole entry, looked up): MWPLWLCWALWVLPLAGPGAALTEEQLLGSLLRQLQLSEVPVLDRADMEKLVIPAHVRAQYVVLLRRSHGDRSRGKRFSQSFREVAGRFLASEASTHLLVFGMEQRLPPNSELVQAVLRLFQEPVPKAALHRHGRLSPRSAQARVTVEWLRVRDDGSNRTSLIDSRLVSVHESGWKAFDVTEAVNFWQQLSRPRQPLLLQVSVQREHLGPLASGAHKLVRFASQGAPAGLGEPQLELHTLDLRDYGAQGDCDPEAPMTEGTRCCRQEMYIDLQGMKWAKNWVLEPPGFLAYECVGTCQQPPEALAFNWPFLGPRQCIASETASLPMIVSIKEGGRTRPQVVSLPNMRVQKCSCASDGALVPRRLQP
Test [14] has as its target Calmodulin-1 (Homo sapiens) (UniProt P0DP23). Nature of the test: small molecules binding calmodulin-1 with EGTA – biochemical, small-molecule microarray, Cy5-labelled CALM1, profiling panel (AID 1111).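 Further: labelled calmodulin applied in Tris saline Tween buffer holding calcium plus EGTA and DTT.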 To be noted: Cy5-CALM1 binding fluorescence, higher = more signal.
For test [15] the target is unchanged. The test can be described thus: small molecules binding Ca-loaded calmodulin-1 – biochemical, small-molecule microarray, Cy5-labelled CALM1, plus calcium, artefact control for SMM control-protein annotation, profiling panel (AID 1112).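 Further: score merges spot fluorescence with signal to noise from triplicate slides.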 The note with it: Cy5-CALM1 binding fluorescence, higher = more signal.
The nature of test [16]: probe aWnt5a binding to arrayed compounds – biochemical, biotinylated probe, 635/667 nm fluorescence, primary screen (AID 1113).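 Further: score merges 667 nm fluorescence intensity with signal-to-noise per printed feature.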 The note with it: small-molecule microarray, higher = more signal.
Test [17] in a line: probe aShh binding to arrayed compounds – biochemical, biotinylated probe, 635/667 nm fluorescence, primary screen (AID 1114).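 Further: probe is biotin-labelled aShh protein from a stem cell growth factor screen; measures binding of labelled protein to compounds printed on the slide; score merges feature fluorescence at 667 nm with signal-to-noise.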 To be noted: small-molecule microarray, higher = more signal.
The nature of test [18]: probe aNog binding to arrayed compounds – biochemical, biotinylated probe, 635/667 nm fluorescence, primary screen (AID 1115).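 Further: probe is biotinylated aNog protein used at 0.15 µg/mL for 1 h at 4 C; z-score combines 667 nm fluorescence of each spot with its signal to noise.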 The note with it: small-molecule microarray, higher = more signal.
Test [19] concerns the target Torsin-1A-interacting protein 1 (Homo sapiens) (UniProt Q5JTV8). The test can be described thus: compound microarray binding of lysate hLAP1 – cell lysate, small-molecule microarray, COS7 lysate, 635/667 nm fluorescence, primary screen (AID 1116). The note with it: 635 nm fluorescence, higher = more signal.
The target in test [20] is Alpha-bungarotoxin (Bungarus multicinctus) (UniProt P60615). The test can be described thus: compounds binding labelled alpha-BTX control protein – biochemical, small-molecule microarray, Alexa647 label, 635/667 nm fluorescence, artefact control for SMM control protein annotation, profiling panel (AID 1117). The note with it: alpha-BTX-A647 binding fluorescence, higher = more signal.
Alpha-bungarotoxin (Bungarus multicinctus), sequence (P60615 whole entry, looked up): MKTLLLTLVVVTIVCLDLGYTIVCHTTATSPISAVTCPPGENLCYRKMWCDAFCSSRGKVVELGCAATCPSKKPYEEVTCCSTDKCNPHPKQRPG

Fibroblast growth factor 10 (Homo sapiens), sequence (O15520 whole entry, looked up): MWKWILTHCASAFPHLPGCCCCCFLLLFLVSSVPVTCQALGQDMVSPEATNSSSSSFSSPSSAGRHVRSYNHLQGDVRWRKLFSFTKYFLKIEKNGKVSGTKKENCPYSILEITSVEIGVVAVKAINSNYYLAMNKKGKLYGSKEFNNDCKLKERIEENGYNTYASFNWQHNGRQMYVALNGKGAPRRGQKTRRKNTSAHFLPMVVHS
Follistatin-related protein 3 (Homo sapiens), sequence (O95633 whole entry, looked up): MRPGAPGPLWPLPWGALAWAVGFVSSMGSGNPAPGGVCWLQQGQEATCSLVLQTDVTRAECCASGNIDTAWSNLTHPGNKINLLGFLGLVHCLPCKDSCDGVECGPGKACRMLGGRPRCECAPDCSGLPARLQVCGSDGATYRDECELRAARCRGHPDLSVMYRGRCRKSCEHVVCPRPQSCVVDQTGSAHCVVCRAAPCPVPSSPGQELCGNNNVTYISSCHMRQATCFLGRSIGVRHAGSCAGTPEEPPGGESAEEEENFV
Torsin-1A-interacting protein 1 (Homo sapiens), sequence (Q5JTV8 whole entry, looked up): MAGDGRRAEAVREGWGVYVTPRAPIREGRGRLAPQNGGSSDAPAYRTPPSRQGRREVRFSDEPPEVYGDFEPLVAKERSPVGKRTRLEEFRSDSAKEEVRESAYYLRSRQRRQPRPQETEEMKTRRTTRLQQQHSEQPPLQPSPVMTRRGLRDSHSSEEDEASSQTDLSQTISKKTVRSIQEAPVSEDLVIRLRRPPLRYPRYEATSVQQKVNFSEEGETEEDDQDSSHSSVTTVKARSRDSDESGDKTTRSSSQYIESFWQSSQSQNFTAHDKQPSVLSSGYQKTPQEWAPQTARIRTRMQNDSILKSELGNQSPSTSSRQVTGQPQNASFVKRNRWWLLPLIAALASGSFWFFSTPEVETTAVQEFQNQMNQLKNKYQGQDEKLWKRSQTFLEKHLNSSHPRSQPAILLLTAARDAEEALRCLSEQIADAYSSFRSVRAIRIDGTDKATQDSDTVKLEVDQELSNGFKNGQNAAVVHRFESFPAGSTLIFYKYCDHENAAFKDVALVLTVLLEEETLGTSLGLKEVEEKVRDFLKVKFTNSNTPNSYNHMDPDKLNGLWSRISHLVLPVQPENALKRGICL

Take `COC(=O)c1c(CC[C@@H](CO)NC(=O)NCCn2cc(C3(O)CCCC3)nn2)oc(C(C)=O)c1C(=O)OC`: the composite z-score in test [1] is 0.546; in test [2], -0.147; in test [3] it was -0.26; in test [5] it was -0.0339; in test [6], -0.0275; in [7] it was 0.218. The composite z-score in test [8] is -0.234; in test [9] it was 0.0587; in test [10], 0.129; in test [11] it was -0.0133; in [13], -0.0138; in [14], -0.19. In addition, the composite z-score in [15] was -0.732; in test [16], -0.169; in [17] it was -0.195; in test [18], -0.158; in test [19], 0.331; in test [20], 0.139. In addition, the figures for the z-score in test [4] and in test [12] were -0.152 (inactive) and -0.674, respectively.
For `O=C(CS)NCCCCCCNC(=O)[C@@H]1C[C@@H]2C(=O)NCC(=O)N2[C@@H]1c1cccc(OCCO)c1`, the composite z-score in [1] was 1.49; in [2], -0.293; in [3], 0.632; in test [5] it was 0.331; in [6], 0.837; in test [7], -0.149. The composite z-score in test [8] is -0.16; in test [9] it was 0.139; in test [10] it was -0.755; in test [11] it was 1.41; in test [13] it was -0.709; in test [14] it was 2.44. Also, the composite z-score is -0.215 in test [15]; -0.177 in test [16]; -0.188 in test [17]; -0.652 in test [18]; 1.21 in test [19]; 1.1 in test [20]. In addition, the z-score was 0.288 (inactive) in test [4] and -0.895 in test [12].
As for `COc1ccc([C@H]2OC[C@@H]3C[C@@H](Cc4ccccc4)C(=O)N32)cc1`, the composite z-score in test [1] is 0.143; in [2], -0.191; in test [3] it was -0.435; in test [5], 1.3; in test [6], 0.228; in [7], 0.424. Besides, the composite z-score in test [8] was 0.821; in [9], 0.326; in test [10], -0.0187; in [11], -0.235; in test [13], 0.311; in test [14] it was -0.05. Also, the composite z-score in test [15] is -0.317; in test [16], -0.0203; in [17] it was -0.0146; in [18], -0.0273; in [19], 0.53; in test [20], -0.429. In addition, the z-score in [4] is 0.247 (inactive); in test [12] it was -0.859.
As for `CCOC(=O)C1=C[C@@H](C(C)(C)C)N(S(=O)(=O)c2ccc(C)cc2)[C@H]1c1ccc(F)cc1`, the composite z-score in test [1] was determined as 0.592; in test [2], 0.75; in [3], 0.4; in [5] it was 0.81; in test [6], 1.29; in test [7], 0.395. The composite z-score in test [8] amounted to 1.23; in test [9] it was 0.402; in [10] it was 0.556; in test [11], 1.41; in [13] it was 0.653; in test [14], 1.49. The composite z-score in [15] is 0.083; in test [16], 0.0668; in test [17] it was -0.1; in test [18] it was 0.509; in test [19], 0.992; in test [20], 1.15. The z-score in [4] was -0.711 (inactive); in test [12], -1.59.
For `C=C[C@H](CO)NS(=O)(=O)c1ccc(Br)cc1`, the composite z-score in [1] is 0.54; in test [2] it was 0.867; in [3] it was -0.54; in test [5] it was 0.335; in test [6], 0.526; in test [7], 0.393. In addition, the composite z-score in test [8] was found to be 0.695; in [9], 0.751; in test [10], 0.84; in test [11], 1.05; in [13] it was 0.375; in test [14], 0.158. Also, the composite z-score in [15] is -0.268; in [16] it was -0.096; in [17], -0.2; in test [18], -0.266; in [19], 0.306; in [20], 0.275. For the same molecule, the z-score was -0.0902 (inactive) in [4] and 0.109 in test [12].
